High-throughput results deposited in PubChem by Broad Institute.
aSyn UTR act: Activators via SNCA 5'UTR binding, MLPCN | alpha-synuclein 5'UTR reporter, activators screen | 300,000 compounds, 7.1% hits | activity score, % (tested at 7.5 µM), hits read low; in the data active means activity score below about -60%
Each line names hits and unclear results; the compound was inactive in the other large screens. Only a sample is shown.

COc1ccc(OCCOC(=O)c2cccs2)cc1	aSyn UTR act -66
O=C(CC1=NCCNC(c2ccccc2)C1)c1ccccc1O (configuration not stated)	aSyn UTR act -145
Clc1cccc(N/N=C/c2ccncc2)c1	aSyn UTR act -117
Cc1ccc(OCCn2nnc3ccccc32)cc1C	aSyn UTR act -200
O=C(/C=C/Nc1ccc(F)c(F)c1)c1ccc(Br)cc1	aSyn UTR act -192
O=[N+]([O-])c1ccc(C2=Nc3cc(Cl)ccc3OC2)cc1	aSyn UTR act -149
CC(C)(C)C(=O)N1CCN(c2nc3ccccc3s2)CC1	aSyn UTR act -119
C/C(=N\Nc1ccc(F)cc1F)c1ccccc1O	aSyn UTR act -104.3
Brc1ccc(-c2nc(-c3ccccn3)no2)o1	none
COc1ccc(-n2nc(C(=O)NCC(=O)N3CCN(c4ccc(F)cc4)CC3)c3ccccc3c2=O)c(OC)c1	aSyn UTR act -65
COc1ccc(NC(=S)NC(=O)c2ccc(Br)o2)cc1	aSyn UTR act -107
O=C(Nc1ccc(F)c(Cl)c1)N1CCCCCC1	aSyn UTR act -75
O=C1c2ccccc2C(=O)C1c1nccc2ccccc12	none
COc1c(OC(C)=O)ccc(/C=C/c2ccc3cccc(OC)c3n2)c1[N+](=O)[O-]	aSyn UTR act -146
CC(Sc1nnc(NCc2ccccc2)s1)C(=O)Nc1ccc2c(c1)C(=O)c1ccccc1C2=O (configuration not stated)	aSyn UTR act -165.0
Cc1cccc(NC(=S)N/N=C/c2c[nH]c3ccccc23)c1	aSyn UTR act -64.9
N/C(Cc1cccs1)=N\OC(=O)COc1ccccc1Cl	aSyn UTR act -173.6
Cc1cccc(NC(=O)c2ccc(NCCO)c([N+](=O)[O-])c2)n1	aSyn UTR act -95
Cc1ccccc1Nc1c(-c2ccccn2)nc2ccccn12	none
COc1cccc(C(=O)Oc2ccccc2/C=C\C(=O)c2cc3ccccc3o2)c1	aSyn UTR act -192
Cc1cc(C)c2c(N)c(-c3nc4ccccc4[nH]3)sc2n1	aSyn UTR act -131
N#Cc1c(NC(=O)c2ccccc2)sc2c1CCC2	aSyn UTR act -287.9
COc1cccc(C2=NOC(C(=O)N3CCOCC3)C2)c1 (configuration not stated)	aSyn UTR act -101.0
Cc1ccc2[nH]c(C)c(/C=N/Nc3nc4ccccc4s3)c2c1	aSyn UTR act -140.3
Cc1ccc(C(=O)NCCOc2cccc(C)c2)cc1	aSyn UTR act -111
Cc1cc(C(=O)CSc2nnc3ccccn23)c(C)n1-c1ccccc1	none
CC1CCCCN1C(=O)COC(=O)c1n[nH]c2ccccc12 (configuration not stated)	aSyn UTR act -73.3
CC(C)(C)OC(=O)N/N=C/c1cccc([N+](=O)[O-])c1	aSyn UTR act -129
N/C(=N\OC(=O)c1cccs1)c1cccc(Br)c1	aSyn UTR act -128.2
O=C1CC(c2cc(-c3ccccc3)no2)C1	aSyn UTR act -99
O=C(O)c1ccc(Cn2cnc3scc(-c4ccccc4)c3c2=O)cc1	aSyn UTR act -142
O=C(Oc1ccc2ccc(OC(=O)N3CCCCCC3)cc2c1)N1CCCCCC1	aSyn UTR act -80.8
O=C(OCC(F)(F)F)c1cccc(COc2ccc3ccccc3c2)c1	none
c1ccc(CSc2ncnc3c2cnn3-c2ccccc2)cc1	aSyn UTR act -142
Cc1ccc(CNC(=O)c2ccc([N+](=O)[O-])o2)cc1	aSyn UTR act -70.1
CSc1ccccc1C(=O)Nc1ccc(C)c(C)c1	aSyn UTR act -130
CCc1cc(C=NC2CCCCC2)c(O)s1	aSyn UTR act -174
COc1cccc(-c2noc(-c3cccs3)n2)c1	aSyn UTR act -75.2
Cc1ccc(N2CSC3=C(C#N)C(c4cccs4)CC(=O)N3C2)cc1 (configuration not stated)	aSyn UTR act -130.9
CCNc1nc(-c2ccc(Cl)cc2)cs1	aSyn UTR act -169
[O-][n+]1ccccc1SC/C=C/c1ccccc1	aSyn UTR act -65.4
CCCOc1ccc(/C=N/Nc2ccccc2[N+](=O)[O-])c(OCCC)c1	aSyn UTR act -133
O=c1[nH]c(/C=C/c2ccccn2)nc2ccccc12	aSyn UTR act -176
Cc1nn(-c2nc3ccccc3s2)c(C)c1Oc1ccccc1O	aSyn UTR act -77
CCn1c(Cn2nnc(-c3ccccc3)n2)nnc1SCC(=O)Nc1ccc(C(C)=O)cc1	aSyn UTR act -92
CC(=O)C1=C(O)C(=O)N(c2ccc(Br)cn2)C1c1ccc(Br)cc1 (configuration not stated)	aSyn UTR act -101
COc1ccc(NC(=O)c2cc(C(C)C)on2)c(OC)c1	aSyn UTR act -244
O=C(NNC(=O)C1CC2CCC1C2)c1sc2ccccc2c1Cl (configuration not stated)	aSyn UTR act -112.5
C#CCNC(=O)/C=C/c1ccc(OC)cc1	aSyn UTR act -75
Nc1ccc(O)c2c(=O)cc(-c3ccccc3Cl)oc12	aSyn UTR act -100
COCc1cccc(NC(=O)CCc2ccccc2)c1	aSyn UTR act -99.4
NC(=S)N=Nc1c(O)n(Cc2ccc(Br)cc2)c2ccccc12	none
CCc1ccc(NC(=O)N2CCCCCC2)cc1	aSyn UTR act -124
COc1ccc(N2C(=O)c3ccccc3NC2c2ccc(OC)c(Cn3cc([N+](=O)[O-])cn3)c2)cc1 (configuration not stated)	aSyn UTR act -87.3
O=C(Nc1ccc(C(=O)N2CCCC2)cc1)c1ccc2c(c1)OCO2	aSyn UTR act -69
Cc1ccc(OCCn2c(=O)n(C)c3ccccc32)cc1	aSyn UTR act -123.1
CS(=O)(=O)c1ccc2nc(NC(=O)Nc3cccc(Cl)c3)sc2c1	aSyn UTR act -84.9
COc1ccc(CN=Cc2[nH]c3ccc(Br)c(Cl)c3c2O)cc1	aSyn UTR act -77.7
CC(=O)c1sc(Nc2nc3cc4c(cc3s2)OCO4)nc1C	aSyn UTR act -178.3
O=C(NCCc1c[nH]c2ccccc12)c1cnccn1	aSyn UTR act -80
O=C(/C=C/c1ccccc1)Nc1ccc(CN2CCOCC2)cc1	aSyn UTR act -88
CCCN1C/C(=C/c2ccc3c(c2)OCO3)C(=O)/C(=C/c2ccc3c(c2)OCO3)C1	aSyn UTR act -105
CCC(=O)NC(=S)Nc1ccc(N2CCOCC2)cc1	aSyn UTR act -82
Cc1ccc(C(=O)c2cccc(N)c2)cc1C	none
CCc1nnc(NC(=O)CSc2nc3c(cc2C#N)CCC3)s1	aSyn UTR act -159
Cc1ccc(-c2csc(NC(=O)c3cccc(C)c3)c2C(=O)O)cc1	aSyn UTR act -70.9
Oc1ccc(Cl)cc1N=Nc1ccccc1	aSyn UTR act -70
O=[N+]([O-])c1ccc(-c2cn(-c3ccccc3F)c(=S)[nH]2)cc1	aSyn UTR act -93.8
Cc1ccnc2nc(NC(=O)c3ccco3)nn12	aSyn UTR act -81
CCOC(=O)c1csc(NC(=O)c2cc(=O)c3ccccc3o2)n1	aSyn UTR act -68.5
CSc1nccc(N/N=C/c2ccccc2)n1	aSyn UTR act -158
O=C(CSc1cccc[n+]1[O-])c1cc2ccccc2o1	aSyn UTR act -101.1
c1ccc(-c2csc(N3CCSCC3)n2)cc1	aSyn UTR act -90
CCN(CC)CCN(C(=O)/C=C/c1cccs1)c1nc2ccc(C)cc2s1	aSyn UTR act -79.2
O=c1c2[nH]c3ccc(F)cc3c2ncn1C1CCCCC1	aSyn UTR act -82.2
CC(=O)c1cccc(NC(=S)NC(=O)c2ccccc2C)c1	aSyn UTR act -64
CCCS/C(N)=N/N=C/c1ccccc1O	aSyn UTR act -198
CCCCCCOc1ccc(/C(N)=N/O)cc1	aSyn UTR act -173
OC(CNCCc1ccccc1)COc1ccc(OCC(O)CNCCc2ccccc2)cc1 (configuration not stated)	none
Cc1ccc(C(=O)COC(=O)c2cccc(NC(=O)c3ccc([N+](=O)[O-])cc3[N+](=O)[O-])c2)cc1	aSyn UTR act -162
c1ccc(-n2ncc3c(NCCN4CCCCC4)ncnc32)cc1	aSyn UTR act -133
C=CCN(c1ccccc1OC)S(=O)(=O)c1ccc(Cl)c(C(=O)Nc2ccc(N3CCOCC3)cc2)c1	none
O/N=C/c1ccn(-c2ccc(Br)cc2)c1	aSyn UTR act -84.1
